About 79,000 compounds went through this panel and 15% of them were active in at least one assay; those are over-represented in the sample as a whole. Values without a mark were called inactive. Calls of active or inactive are those of the source. Rule as the data show it: active = growth inhibition above about 70%; inactive = the rest.

The nature of the experiment: NCI Yeast Anticancer Drug Screen. Data for the CLN2oe strain (AID 163).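 Also: 0% = growth of vehicle-only control cultures.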 Particulars: S. cerevisiae CLN2oe strain, active compounds read high. On the procedure: Growth inhibition of yeast strains with defined genetic alterations is measured as a screen for potential anti-cancer activity. Selected strains with alterations in DNA damage repair or cell cycle control were exposed to compounds and growth inhibition was measured relative to vehicle treated controls. The strain used in this assay is CLN2oe

Consider `O=C(NNc1ccnc2cc(Cl)ccc12)/C(=C\c1ccccc1Cl)NC(=O)c1ccccc1`, for which the growth inhibition (at 1.2 µM) was 11%; the growth inhibition (at 3.7 µM) was 32%; the growth inhibition (at 11.0 µM) is 70% (active); the growth inhibition (at 33.0 µM) was 76% (active); the growth inhibition (at 100.0 µM) is 83% (active).
Taken in the same sequence, the figures for `Cc1cc(I)ccc1N` were -10%, -15%, -3%, 79% (active) and 86% (active).
In the same order, the values of `NNC(=O)CCc1ccc2ccc3ccccc3c2c1` are -10%, -15%, -17%, -3% and 60%.
In the case of `CSC(=S)Nc1cccc(C)n1`, the growth inhibition (at 1.2 µM) is -24%; the growth inhibition (at 3.7 µM) was -8%; the growth inhibition (at 11.0 µM) was -13%; the growth inhibition (at 33.0 µM) was 12%; the growth inhibition (at 100.0 µM) is 24%.
In the same order, the values of `CC(O)C(O)C(O)C(/C=N\Nc1ccccc1)=N/Nc1ccccc1` (stereo not given) are -7%, -4%, -5%, 18% and 28%.
In the same order, the values of `Nc1nc(-c2cccnc2)cc(-c2cc(-c3cccnc3)nc(N)n2)n1` are -2%, 2%, 2%, 1% and 1%.
Taken in the same sequence, the figures for `[O-][n+]1c2ccc(O)cc2nc2ccc(Br)cc21` were 14%, 21%, 40%, 54% and 64%.
As to `CC(C)c1cc(C(C)C)c(O)c(C([O-])[O-])c1.CC(C)c1cc(C(C)C)c(O)c(C([O-])[O-])c1.CC(C)c1cc(C(C)C)c(O)c(C([OH2+])[OH2+])c1.CC(C)c1cc(C(C)C)c(O)c(C([OH2+])[OH2+])c1.[Cu+2].[Cu+2].[OH3+].[OH3+]`, the growth inhibition runs as follows: (at 1.2 µM) 3%; (at 3.7 µM) 9%; (at 11.0 µM) 34%; (at 33.0 µM) 58%; (at 100.0 µM) 83% (active).

(Values after PubChem BioAssay (NCI).)
